Pf growth 96h – Primary qHTS for delayed death inhibitors of the malarial parasite plastid, 96 hour incubation. P. falciparum luciferase reporter growth, 96 h. Potency, µM (highest dose often 28.7 µM), without a hit: at the top dose activity change, negative = inhibition, actives largely listed as inhibitors. 320,000 compounds, 6.9% hits; note: potency is the fitted concentration of half-maximal effect; % is set by controls: 0 for no effect and ±100 for the full control effect
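Two parasite generations (96 h, 37 C, 5% CO2) of compound exposure in infected erythrocytes (0.05% parasitemia, 2% hematocrit). Luciferase-reporter P. falciparum; decreased luminescence indicates inhibited growth, aimed at apicoplast-acting delayed death.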
Marburg entry inh – qHTS for inhibitors of binding or entry into cells for Marburg Virus; Potency, µM (titrated, usually from 37.8 µM), without a hit: at the highest dose activity change, negative = inhibition, most hits filed as inhibitors; Marburg virus pseudotyped entry inhibition, cell reporter; 300,000 compounds, 1.8% hits; calls by dose curve; tested in HEK293 cells; note: potency is the fitted concentration of half-maximal effect; % is set by controls: 0 for no effect and ±100 for the full control effect
Cycloheximide cs – Cycloheximide Counterscreen for Small Molecule Inhibitors of Shiga Toxin; max response, %; cell reporter, cycloheximide protein synthesis inhibition counterscreen; 300,000 compounds, 12% hits; AID 2314, 2010; in the data active = max response mostly above about 13%, no sharp cut-off; inactive = mostly below about 14%; note: read at 38.3 µM for the half of the compounds with a filed dose; 0% is about no effect
Lassa entry inh – qHTS for Inhibitors of binding or entry into cells for Lassa Virus. Lassa virus pseudotype entry inhibition, cell reporter. Potency, µM (series often up to 37.9 µM), for inactives: at the highest dose activity change, negative = inhibition, usual class: inhibitors. 300,000 compounds, 1.2% hits; calls by dose curve; tested in HEK293 cells; note: potency is the fitted concentration of half-maximal effect; % is set by controls: 0 for no effect and ±100 for the full control effect; nearly all actives have a fitted effect of over 50% in size
Pf growth 48h – Primary qHTS for delayed death inhibitors of the malarial parasite plastid, 48 hour incubation. P. falciparum luciferase growth in erythrocytes, 48 h. 310,000 compounds, 5.9% hits. AID 504832, 2011. Potency, µM (highest dose often 28.7 µM), inactives show at the highest dose activity change, negative = inhibition, hits mostly inhibitors; note: potency is the fitted concentration of half-maximal effect; % is set by controls: 0 for no effect and ±100 for the full control effect
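Luciferase-expressing parasites in RBCs, 2% Hct / 0.1% parasitemia final; RPMI 1640 + 0.5% Albumax; 37 C, 5% CO2, one generation; luminescence read-out, lower signal = inhibition.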
Shiga toxin inh – A qHTS for Small Molecule Inhibitors of Shiga Toxin; Vero cells, Shiga toxin protein synthesis inhibition reporter; inhibition, % at 38.7 µM; 290,000 compounds, 9.2% hits; in the data active = inhibition mostly above about 28%, no sharp cut-off; inactive = mostly below about 43%; note: 0% is about no effect
Starred values were filed as active, the others as inactive; ? = inconclusive; / = no result given; [ ] = dose if it differs, or a comment. Hits are enriched below; roughly 19% of the tested compounds scored in any of these assays. Unless noted, calls come from the whole dose curve; as a rule, active = well fitted inhibition curve with a large enough effect; inconclusive = small, poorly fitted or top-dose-only effect, or another doubt; inactive = no such curve, though single readings can be large or run the other way.

SMILES	Pf growth 96h	Marburg entry inh	Cycloheximide cs	Lassa entry inh	Pf growth 48h	Shiga toxin inh
N#C/C(=C\c1ccc(F)c(Br)c1)C(=O)NC1CC1	?	/	29.9*	/	96.9%	42.1*
COc1cc(NC(=O)Nc2ccccc2)c(OC)cc1NC(=O)CN1CCCCC1	/	?	3.6	-25.4%	?	36.1
S=C(NC1CC1)N1CCN(c2ccc(Cl)cc2)CC1	0.0%	-1.7%	-1.4	-1.1%	-5.7%	-10.2
O=C(N/N=C/c1ccc2c(c1)OCO2)C(=O)Nc1ccccc1	85.2%	?	1.4	11.1%[46.1 µM]	58.2%	24.3
O=C(c1c(Cl)nc2sccn12)N(C(=O)c1c(Cl)nc2sccn12)c1ccc(Cl)cn1	-5.2%	6.0%	79.7*	-29.9%	/	187.3*
CN(C)CCCN(C(=O)c1ccco1)c1nc2ccc(Cl)cc2s1	-16.0%	?	-4.6	?	0.3%	19.1
Cc1occc1C(=O)Nc1ccc(Br)cc1F	112.1%	8.5%	50.9*	10.9%	/	52.2*
Cc1cc(C)c2[nH]c(=O)c(C(c3nnnn3CC3CCCO3)N3CCCC(C)C3)cc2c1 (centres undefined)	/	-10.8%	-2.6	-9.7%	14.7µM*	-6.4
Cc1ccc(NC(=O)COC(=O)CNC(=O)C2CCCCC2)cc1S(=O)(=O)N(C)C	/	-0.3%[46.1 µM]	/	-0.2%[46.1 µM]	/	/
Cc1ccc(Cn2c(=O)n(CCCCC(=O)NCCc3ccc(Cl)cc3)c(=O)c3ccccc32)cc1	/	?	/	23.1%[46.1 µM]	/	/
Cn1nnnc1SCC(=O)Nc1ccc(C(=O)N2CCN(Cc3ccccc3F)CC2)cc1	-20.4%	11.0%	/	15.7%	?	/
CCOC(=O)c1csc(-c2ccc(OC)c(OC)c2)n1	-38.9%	24.7%[46.1 µM]	30.0	9.2%[46.1 µM]	?	16.5
CNc1ccccc1C(=O)OCC(C)=O	0.8%	?	-2.9	3.4%	22.7%	-11.2
Cc1ccc(C)c(Nc2nc(-c3cccnc3)cs2)c1	-0.4%	?	23.9*	-10.9%[46.1 µM]	?	111.1*
OCCN=c1cc(-c2ccccc2)oc2ccc(Cl)cc12	?	?	52.4*	-5.3%	?	189.7*
OC(CNCc1ccccn1)c1ccccc1 (centres undefined)	-10.4%	-20.4%	-2.3	-1.0%	0.8%	-5.7
FC(F)(F)c1cc(C(F)(F)F)c2ccc(N/N=C/c3ccccc3)nc2n1	0.465µM*	-3.4%	-2.6	17.2%	36.4%	-13.7
N/C(Cc1ccc(Cl)cc1Cl)=N\OC(=O)Cc1ccc(Cl)cc1	-4.8%	-2.7%	-2.0	-2.2%	0.7%	13.7
O=C(CCCN1C(=O)/C(=C\c2ccccc2)SC1=S)Nc1ccc(O)cc1	2.6%	?	26.1*	?	?	2.9
CCC1CCCCN1CCCNC(=O)CN1C(=O)COc2ccc(S(=O)(=O)N3CCC(C)CC3)cc21 (centres undefined)	-1.9%	?	-1.3	27.3%[46.1 µM]	1.4%	-2.2
COc1ccc(Cn2c(=O)[nH]c3cc(OC)c(OC)cc3c2=O)cc1	2.7%	/	-2.2	/	32.5%	15.4
O=C(Nc1ccc2nc(-c3ccco3)[nH]c2c1)c1cccs1	?	-9.4%[46.1 µM]	45.6*	-6.5%	227.5%	66.1*
CCCN(CCC)CCNc1c(NC2CCN(C(=O)OCC)CC2)c(=O)c1=O	?	-2.9%	-2.6	/	/	0.2
O=C1c2ccccc2C(=O)N1OCc1ccccc1[N+](=O)[O-]	1.2%	-10.5%[46.1 µM]	24.4*	8.7%	-2.9%	81.9
Cc1cccc(N2CCN(S(=O)(=O)c3cccc4nonc34)CC2)c1C	2.94µM*	?	-5.1	-2.1%	-12.9%	-12.6
SMILES	Pf growth 96h	Marburg entry inh	Cycloheximide cs	Lassa entry inh	Pf growth 48h	Shiga toxin inh
COc1ccc(C(C(=O)NC2CCCC2)N(C(=O)c2ccco2)c2cc3c(cc2C(C)=O)OCO3)cc1 (centres undefined)	-10.1%	-4.6%[46.1 µM]	-1.3	-5.3%	-25.3%	-4.6
Cc1cc(NC(=O)COc2ccc(F)c(Cl)c2)no1	53.0%	/	8.0	/	0.5%	39.1
CNCCCC1Sc2ccccc2Oc2ccccc21 (centres undefined)	9.28µM*	?	-4.5	?	?	-7.7
CCOC(=O)N/N=C(\C)c1ccccc1OC(F)F	9.28µM*	21.1%	4.2	?	?	-9.4
CCc1nnc(NC(=O)CSc2nc3cccnc3n2C2CCCCC2)s1	?	2.51µM*	-2.2	5.62µM*	?	-13.6
Cc1ccc(C(=O)Nc2ncc(Cc3ccc(SC(F)F)cc3)s2)cc1	17.1%	-25.0%	-1.8	?	16.8%	24.6
CC1(C)Cc2c(c(N3CCCC3)nc3sc4c(N5CCN(CCO)CC5)ncnc4c23)CO1	9.6%	?	-5.7	?	8.28µM*	-9.9
COc1ccc(S(=O)(=O)N2CCC(C(=O)Nc3ccc(S(=O)(=O)N4CCCC4)cc3)CC2)cc1OC	4.65µM*	?	/	?	?	/
C/C(=N\NC(=O)c1ccc2c(c1)OCO2)c1ccco1	217.6%	-26.9%[46.1 µM]	16.5	?	93.1%	15.1
Nc1c(N(C(=O)Nc2ccc(Cl)c(Cl)c2)C2CCCC2)c(=O)[nH]c(=O)n1Cc1ccccc1	/	6.9%	-5.9	?	-23.4%	-6.2
COc1cccc(NC(=O)CN(C)C(=O)c2cc(-c3ccc(C)o3)nc3ccccc23)c1	9.28µM*	/	/	/	11.7µM*	/
Cc1sc2ncnc(Nc3ccccc3)c2c1C	/	-17.1%	1.3	-1.7%	19.2%	-11.3
O=C(O)c1ccc(-n2ccnc2)c([N+](=O)[O-])c1	33.9%	9.3%	-0.4	18.1%	1.2%	-10.6
O=C(Nc1cccc2nsnc12)c1ccc2c(c1)OCO2	50.5%	11.0%	16.9	11.2%	94.2%	52.5*
O=C1CCCCCN1Cc1nnc(SCc2nc3ccccc3s2)n1-c1ccccn1	105.7%	22.8%	74.3*	-8.0%	106.6%	92.3*
CCn1c(=O)c2cc(C(=O)Nc3cccc(C(F)(F)F)c3)sc2c2ccccc21	/	17.4%[46.1 µM]	/	?	/	/
Cc1ccc(C(=O)NCC(c2ccco2)N2CCOCC2)cc1 (centres undefined)	6.57µM*	17.7%	/	-0.2%	?	/
CC(NC(=O)c1ccc2c(c1)OCO2)C(c1cccs1)N1CCN(c2ccccc2)CC1 (centres undefined)	11.7µM*	?	-1.6	-0.5%	141.0%	-4.1
O=C(N/N=C/c1ccncc1)c1cccc(NC(=O)c2ccc(Cl)cc2)c1	?	/	11.3	/	13.1µM*	20.1
COc1ccc(C(=O)NC(=S)Nc2ccc3oc(=O)ccc3c2)cc1[N+](=O)[O-]	-9.9%	0.5%	10.4	0.4%	?	-21.5
CC(C)=CC(=O)OCC(=O)Nc1cc([N+](=O)[O-])ccc1F	16.0%	-12.5%	-7.2	9.9%	24.6%	-9.4
O=C(Nc1nnc(-c2ccco2)s1)c1ccccc1	154.2%	?	44.3*	?	211.0%	88.8*
COc1ccc(NC(=O)CN(C)C(=O)CN2C(=O)c3ccc([N+](=O)[O-])cc3C2=O)cc1	34.5%	20.7%	-1.6	0.5%	104.9%	-5.9
O=C(Nc1cccc(NC(=O)c2ccc(F)cc2)c1)c1ccc(F)cc1	22.3%	/	-3.5	/	-2.4%	-4.5
Cc1ccc(-c2c(C(=O)N(C)Cc3ccccc3)oc(=O)c3ccccc23)cc1	4.65µM*	?	3.8	-15.8%[46.1 µM]	?	6.8
Cc1c(CN(C)C)c2c(n1C)C(=O)c1ccc(Br)cc1-2	11.7µM*	?	-2.6	?	?	-15.9
O=c1oc2ccccc2cc1-c1cn2cccnc2n1	8.2%	?	57.1*	?	212.0%	102.8*
Cc1ccc(NNc2c(C)nc3ccccc3nc2=O)cc1	19.5%	-10.4%[46.1 µM]	12.7	-28.2%	16.0%	28.6
